# About 79,000 compounds went through this panel and 15% of them were active in at least one assay; those are over-represented in the sample as a whole. Unmarked numbers belong to inactive results. Calls of active or inactive are those of the source. No stated cut-off is given here; in the data, active means growth inhibition above about 70%; inactive means the rest.
# Key:
# [1] = NCI Yeast Anticancer Drug Screen. Data for the rad52 strain (AID 147);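 further: 0% = growth of vehicle-treated control cultures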; conditions: S. cerevisiae rad52 mutant growth inhibition, hits give high values
# How it was run: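 Growth of repair-deficient yeast cells was compared between compound-treated and vehicle-treated cultures to give percent inhibition.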
# [2] = NCI Yeast Anticancer Drug Screen. Data for the wt1 strain (AID 149);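 further: 0% = growth of vehicle-treated wt1 cultures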; conditions: S. cerevisiae wt1 strain (SPY 50644) growth inhibition, hits give high values
# How it was run: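 Readout: yeast growth inhibition, normalised to vehicle controls, in the wt1 strain exposed to test compounds.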
# [3] = NCI Yeast Anticancer Drug Screen. Data for the rad50EPP+ strain (AID 151);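 further: 0% = growth of vehicle-treated control cultures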; conditions: S. cerevisiae rad50 mutant strain, hits give high values
# How it was run: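 Measured: growth inhibition of rad50EPP+ yeast. Reference: vehicle-treated controls. Screen uses strains with defined genetic alterations in DNA damage repair or cell cycle control.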
# [4] = NCI Yeast Anticancer Drug Screen. Data for the mgt1 strain (AID 153); conditions: S. cerevisiae mgt1 mutant growth inhibition, hits give high values
# How it was run: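 Compounds were applied to mgt1 mutant yeast, and growth was then compared against vehicle-treated control cultures to give percent inhibition.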
# [5] = NCI Yeast Anticancer Drug Screen. Data for the rad50 strain (AID 155);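 further: 0% = growth of vehicle-only cultures of the same strain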; conditions: S. cerevisiae rad50 strain growth inhibition, hits give high values
# How it was run: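 Compounds were tested on a yeast strain with an engineered DNA damage repair alteration; the reported value is growth inhibition normalised to vehicle treatment.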
# [6] = NCI Yeast Anticancer Drug Screen. Data for the mec2-1 strain (AID 157); conditions: S. cerevisiae mec2-1 strain, hits give high values
# How it was run: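 Compounds were applied to mec2-1 yeast cells. Their growth was then compared with that of vehicle-treated cultures to give growth inhibition.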
# [7] = NCI Yeast Anticancer Drug Screen. Data for the rad14 strain (AID 159);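 further: 0% = growth of vehicle-treated control cultures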; conditions: S. cerevisiae rad14 strain growth inhibition, hits give high values
# How it was run: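 Compound-treated yeast with a defined DNA-repair lesion; growth inhibition normalised to vehicle-treated cultures.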
# [8] = NCI Yeast Anticancer Drug Screen. Data for the sgs1 mgt1 strain (AID 161);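 further: 0% = growth of cultures given vehicle only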; conditions: S. cerevisiae sgs1 mgt1 strain, hits give high values
# How it was run: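 Percent growth inhibition was derived by comparing compound-exposed mutant yeast with vehicle-exposed cultures. The strain carries alterations in DNA damage repair.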
# [9] = NCI Yeast Anticancer Drug Screen. Data for the CLN2oe strain (AID 163);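 further: 0% = growth of vehicle-only control cultures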; conditions: S. cerevisiae CLN2oe strain, hits give high values
# How it was run: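 Cells of an engineered yeast line with disturbed cell-cycle regulation are treated with compound. Inhibition of growth is then calculated relative to the vehicle-treated reference.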
# [10] = NCI Yeast Anticancer Drug Screen. Data for the cln2 rad14 strain (AID 165);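 further: 0% = growth equal to vehicle treated cultures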; conditions: S. cerevisiae cln2 rad14 strain, hits give high values
# How it was run: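 Strain: cln2 rad14 yeast, altered in cell cycle control and DNA damage repair. Read-out: growth inhibition vs vehicle.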
# [11] = NCI Yeast Anticancer Drug Screen. Data for the bub3 strain (AID 167); conditions: S. cerevisiae bub3 mutant strain, hits give high values
# How it was run: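 Growth of a checkpoint-deficient yeast mutant is measured after compound exposure. Values represent inhibition relative to vehicle.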
# [12] = NCI Yeast Anticancer Drug Screen. Data for the wt2 strain (AID 169);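 further: 0% = growth of vehicle-treated yeast cultures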; conditions: S. cerevisiae wt2 strain growth inhibition, hits give high values
# How it was run: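 Growth of compound-treated yeast is measured and expressed as inhibition relative to vehicle-only controls.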
# [13] = NCI Yeast Anticancer Drug Screen. Data for the mlh1 strain (AID 171);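 further: 0% = growth of vehicle-treated control cultures of the same strain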; conditions: S. cerevisiae mlh1 strain growth inhibition, hits give high values
# How it was run: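 Test agents were incubated with yeast bearing a defined DNA damage repair or cell cycle control alteration; values are growth inhibition normalised to vehicle-treated cultures.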
# [14] = NCI Yeast Anticancer Drug Screen. Data for the sgs1 strain (AID 173);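 further: 0% = growth of vehicle-only control cultures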; conditions: S. cerevisiae sgs1 mutant, hits give high values
# How it was run: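 Strain with an altered DNA repair or cell cycle pathway exposed to compound. Growth then measured. Value = inhibition versus vehicle control.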
# [15] = NCI Yeast Anticancer Drug Screen. Data for the mlh1 rad18 strain (AID 175); conditions: S. cerevisiae mlh1 rad18 strain growth inhibition, hits give high values
# How it was run: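 A repair-deficient yeast strain is exposed to test compound, and growth is scored relative to vehicle-treated controls.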
# [16] = NCI Yeast Anticancer Drug Screen. Data for the rad18 strain (AID 177); conditions: S. cerevisiae rad18 mutant growth inhibition, hits give high values
# How it was run: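 DNA-repair-defective yeast; compound treatment; growth inhibition scored against vehicle.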
# [17] = at 5.0 µM (retest, dose inferred, filed as 0.5)
# [18] = at 50.0 µM (retest, dose inferred, filed as 5.0)
smiles,measurement,setting,value
O=C1/C(=C/c2ccc(Cl)c(Cl)c2)CNC/C1=C\c1ccc(Cl)c(Cl)c1,growth inhibition,[1]; at 1.2 µM,22%
same,growth inhibition,[1]; at 3.7 µM,22%
same,growth inhibition,[1]; at 11.0 µM,27%
same,growth inhibition,[1]; at 33.0 µM,76% (active)
same,growth inhibition,[1]; at 100.0 µM,93% (active)
same,growth inhibition,[2]; at 1.2 µM,28%
same,growth inhibition,[2]; at 3.7 µM,25%
same,growth inhibition,[2]; at 11.0 µM,29%
same,growth inhibition,[2]; at 33.0 µM,63%
same,growth inhibition,[2]; at 100.0 µM,95% (active)
same,growth inhibition,[3]; at 1.2 µM,14%
same,growth inhibition,[3]; at 3.7 µM,27%
same,growth inhibition,[3]; at 11.0 µM,19%
same,growth inhibition,[3]; at 33.0 µM,32%
same,growth inhibition,[3]; at 100.0 µM,32%
same,growth inhibition,[4]; at 1.2 µM,5%
same,growth inhibition,[4]; at 3.7 µM,13%
same,growth inhibition,[4]; at 11.0 µM,35%
same,growth inhibition,[4]; at 33.0 µM,69%
same,growth inhibition,[4]; at 100.0 µM,94% (active)
same,growth inhibition,[5]; at 1.2 µM,12%
same,growth inhibition,[5]; at 3.7 µM,20%
same,growth inhibition,[5]; [17],19%
same,growth inhibition,[5]; at 11.0 µM,29%
same,growth inhibition,[5]; at 33.0 µM,68%
same,growth inhibition,[5]; [18],62%
same,growth inhibition,[5]; at 50.0 µM,50%
same,growth inhibition,[5]; at 100.0 µM,95% (active)
same,growth inhibition,[6]; at 1.2 µM,25%
same,growth inhibition,[6]; at 3.7 µM,23%
same,growth inhibition,[6]; [17],-9%
same,growth inhibition,[6]; at 11.0 µM,41%
same,growth inhibition,[6]; at 33.0 µM,74% (active)
same,growth inhibition,[6]; [18],74% (active)
same,growth inhibition,[6]; at 50.0 µM,89.8% (active)
same,growth inhibition,[6]; at 100.0 µM,93% (active)
same,growth inhibition,[7]; at 1.2 µM,7%
same,growth inhibition,[7]; at 3.7 µM,8%
same,growth inhibition,[7]; at 11.0 µM,20%
same,growth inhibition,[7]; at 33.0 µM,52%
same,growth inhibition,[7]; at 100.0 µM,92% (active)
same,growth inhibition,[8]; [17],27%
same,growth inhibition,[8]; [18],66%
same,growth inhibition,[8]; at 50.0 µM,89.6% (active)
same,growth inhibition,[9]; at 1.2 µM,15%
same,growth inhibition,[9]; at 3.7 µM,7%
same,growth inhibition,[9]; at 11.0 µM,29%
same,growth inhibition,[9]; at 33.0 µM,48%
same,growth inhibition,[9]; at 100.0 µM,79% (active)
same,growth inhibition,[10]; [17],10%
same,growth inhibition,[10]; [18],42%
same,growth inhibition,[10]; at 50.0 µM,90.4% (active)
same,growth inhibition,[11]; at 1.2 µM,-8%
same,growth inhibition,[11]; at 3.7 µM,-9%
same,growth inhibition,[11]; [17],20%
same,growth inhibition,[11]; at 11.0 µM,13%
same,growth inhibition,[11]; at 33.0 µM,69%
same,growth inhibition,[11]; [18],82% (active)
same,growth inhibition,[11]; at 50.0 µM,91.8% (active)
same,growth inhibition,[11]; at 100.0 µM,92% (active)
same,growth inhibition,[12]; at 1.2 µM,1%
same,growth inhibition,[12]; at 3.7 µM,0%
same,growth inhibition,[12]; at 11.0 µM,-12%
same,growth inhibition,[12]; at 33.0 µM,96% (active)
same,growth inhibition,[12]; at 100.0 µM,97% (active)
same,growth inhibition,[13]; at 1.2 µM,5%
same,growth inhibition,[13]; at 3.7 µM,13%
same,growth inhibition,[13]; at 11.0 µM,35%
same,growth inhibition,[13]; at 33.0 µM,69%
same,growth inhibition,[13]; at 100.0 µM,94% (active)
same,growth inhibition,[14]; at 1.2 µM,29%
same,growth inhibition,[14]; at 3.7 µM,33%
same,growth inhibition,[14]; at 11.0 µM,49%
same,growth inhibition,[14]; at 33.0 µM,78% (active)
same,growth inhibition,[14]; at 100.0 µM,94% (active)
same,growth inhibition,[15]; [17],6%
same,growth inhibition,[15]; [18],86% (active)
same,growth inhibition,[15]; at 50.0 µM,90.3% (active)
same,growth inhibition,[16]; at 1.2 µM,25%
same,growth inhibition,[16]; at 3.7 µM,16%
same,growth inhibition,[16]; at 11.0 µM,33%
same,growth inhibition,[16]; at 33.0 µM,64%
same,growth inhibition,[16]; at 100.0 µM,94% (active)
CCC(/C=C/c1ccccc1)=N\Nc1ccc(Cl)c(Cl)c1,growth inhibition,[1]; at 1.2 µM,7%
same,growth inhibition,[1]; at 3.7 µM,11%
same,growth inhibition,[1]; at 11.0 µM,17%
same,growth inhibition,[1]; at 33.0 µM,87% (active)
same,growth inhibition,[1]; at 100.0 µM,92% (active)
same,growth inhibition,[2]; at 1.2 µM,0%
same,growth inhibition,[2]; at 3.7 µM,-3%
same,growth inhibition,[2]; at 11.0 µM,-4%
same,growth inhibition,[2]; at 33.0 µM,24%
same,growth inhibition,[2]; at 100.0 µM,93% (active)
same,growth inhibition,[3]; at 1.2 µM,9%
same,growth inhibition,[3]; at 3.7 µM,20%
same,growth inhibition,[3]; at 11.0 µM,28%
same,growth inhibition,[3]; at 33.0 µM,29%
same,growth inhibition,[3]; at 100.0 µM,29%
same,growth inhibition,[4]; at 1.2 µM,-3%
same,growth inhibition,[4]; at 3.7 µM,4%
same,growth inhibition,[4]; at 11.0 µM,-4%
same,growth inhibition,[4]; at 33.0 µM,-3%
same,growth inhibition,[4]; at 100.0 µM,95% (active)
same,growth inhibition,[5]; at 1.2 µM,26%
same,growth inhibition,[5]; at 3.7 µM,36%
same,growth inhibition,[5]; [17],7%
same,growth inhibition,[5]; at 11.0 µM,22%
same,growth inhibition,[5]; at 33.0 µM,89% (active)
same,growth inhibition,[5]; [18],89% (active)
same,growth inhibition,[5]; at 50.0 µM,95.5% (active)
same,growth inhibition,[5]; at 100.0 µM,91% (active)
same,growth inhibition,[6]; at 1.2 µM,-2%
same,growth inhibition,[6]; at 3.7 µM,-1%
same,growth inhibition,[6]; [17],-1%
same,growth inhibition,[6]; at 11.0 µM,-5%
same,growth inhibition,[6]; at 33.0 µM,22%
same,growth inhibition,[6]; [18],81% (active)
same,growth inhibition,[6]; at 50.0 µM,72.5% (active)
same,growth inhibition,[6]; at 100.0 µM,92% (active)
same,growth inhibition,[7]; at 1.2 µM,2%
same,growth inhibition,[7]; at 3.7 µM,0%
same,growth inhibition,[7]; at 11.0 µM,-6%
same,growth inhibition,[7]; at 33.0 µM,10%
same,growth inhibition,[7]; at 100.0 µM,94% (active)
same,growth inhibition,[8]; [17],3%
same,growth inhibition,[8]; [18],74% (active)
same,growth inhibition,[8]; at 50.0 µM,82.5% (active)
same,growth inhibition,[9]; at 1.2 µM,-2%
same,growth inhibition,[9]; at 3.7 µM,-8%
same,growth inhibition,[9]; at 11.0 µM,-9%
same,growth inhibition,[9]; at 33.0 µM,36%
same,growth inhibition,[9]; at 100.0 µM,89% (active)
same,growth inhibition,[10]; [17],1%
same,growth inhibition,[10]; [18],71% (active)
same,growth inhibition,[10]; at 50.0 µM,85.7% (active)
same,growth inhibition,[11]; at 1.2 µM,-2%
same,growth inhibition,[11]; at 3.7 µM,2%
same,growth inhibition,[11]; [17],2%
same,growth inhibition,[11]; at 11.0 µM,14%
same,growth inhibition,[11]; at 33.0 µM,85% (active)
same,growth inhibition,[11]; [18],93% (active)
same,growth inhibition,[11]; at 50.0 µM,94.3% (active)
same,growth inhibition,[11]; at 100.0 µM,91% (active)
same,growth inhibition,[12]; at 1.2 µM,-2%
same,growth inhibition,[12]; at 3.7 µM,-5%
same,growth inhibition,[12]; at 11.0 µM,7%
same,growth inhibition,[12]; at 33.0 µM,22%
same,growth inhibition,[12]; at 100.0 µM,95% (active)
same,growth inhibition,[13]; at 1.2 µM,-4%
same,growth inhibition,[13]; at 3.7 µM,-2%
same,growth inhibition,[13]; at 11.0 µM,0%
same,growth inhibition,[13]; at 33.0 µM,39%
same,growth inhibition,[13]; at 100.0 µM,94% (active)
same,growth inhibition,[14]; at 1.2 µM,-3%
same,growth inhibition,[14]; at 3.7 µM,-17%
same,growth inhibition,[14]; at 11.0 µM,17%
same,growth inhibition,[14]; at 33.0 µM,67%
same,growth inhibition,[14]; at 100.0 µM,95% (active)
same,growth inhibition,[15]; [17],9%
same,growth inhibition,[15]; [18],93% (active)
same,growth inhibition,[15]; at 50.0 µM,91.3% (active)
same,growth inhibition,[16]; at 1.2 µM,6%
same,growth inhibition,[16]; at 3.7 µM,16%
same,growth inhibition,[16]; at 11.0 µM,8%
same,growth inhibition,[16]; at 33.0 µM,43%
same,growth inhibition,[16]; at 100.0 µM,95% (active)
